Assay results taken from PMC4552634, “A New Set of Chemical Starting Points with Plasmodium falciparum Transmission-Blocking Potential for Antimalarial Drug Discovery” (PLoS ONE, 2015).
The campaign covered roughly 13,000 compounds. About 3,200 (25%) showed an effect of 50% or more. The list shows a part of the results.

system: P. falciparum stage V gametocytes; design: BacTiter-Glo ATP luminescence viability of purified stage V gametocytes in 384-well plates, per cent inhibition versus DMSO; details: 48 h, 5 µM; inhibitor

SMILES | % Inhibition [%]
CCCCCCNc1c2ccccc2nc2ccccc12 [TCMDC-123957] | -50.01
Cc1ccccc1CNC(=O)Nc1cccc(-c2csc(N=C(N)N)n2)c1 [TCMDC-139553] | 79.76
O=C(Cn1c(CCc2cccc(F)c2F)cc(=O)c2ccccc21)N(CCN1CCCC1)Cc1ccc(-c2ccc(C(F)(F)F)cc2)cc1 [TCMDC-141120] | -20.2
CCc1cc(-c2onc(C(F)(F)F)c2-c2ccccc2)c(O)cc1OC [TCMDC-124464] | 25.65
Cc1cccc(NC(=O)NCc2ccccc2)n1 [TCMDC-123843] | 1.75
CN1CCN(c2ccnc3ccc(NC(=O)Cc4ccc(Br)c5ccccc45)cc23)CC1 [TCMDC-139254] | 0.9853
CC1(C)Cc2c([nH]c3ccccc23)C(CCCCCCCCC2=NC(C)(C)Cc3c2[nH]c2ccccc32)=N1 [TCMDC-137565] | 110.1
CN1CCN(Cc2c(O)ccc3c(=O)c(Oc4ccc(C(C)(C)C)cc4)c(C(F)(F)F)oc23)CC1 [TCMDC-125699] | 17.84
COC(=O)c1cccc(NC(=O)NC2CCN(c3ccnc(Nc4ccc(OC)cc4)n3)C2)c1 (centres unmarked) [TCMDC-133618] | -6.04
c1cc(-c2ccc(CNC3CC3)cc2)cc(-c2nc3ccccc3[nH]2)c1 [TCMDC-132538] | -44.27
FC(F)(F)c1ccc2[nH]c(-c3ccc(-c4cccc(CNCC5CCCO5)c4)cc3)nc2c1.O=C(O)C(F)(F)F (stereo not drawn) [TCMDC-133095] | -18.46
CC(C)c1ccc(C=CC(=O)NC2CCC(CN3CCC(c4c[nH]c5ccccc45)CC3)CC2)cc1 (centres unmarked) [TCMDC-139936] | 103.3
CC1(C)CC(NCCCCCCCOc2ccc(OCc3ccccc3)cc2)CC(C)(C)N1 [TCMDC-138958] | 104
Cc1ccc(CNC(=O)c2cc3c(=O)n4ccccc4nc3n(CCCN3CCOCC3)c2=N)cc1 [TCMDC-125409] | 26.53
Oc1ccc2c(c1CNC1CCCCC1)CCCC2 [TCMDC-137501] | 23.3
Cc1ccc(-c2[nH]n3c(=O)c4c(nc3c2C)CCCC4)cc1 [TCMDC-124479] | 75.27
CCc1c(C)nc(-n2nc(C)cc2NC(=O)C(CC)c2ccccc2)[nH]c1=O (stereo not drawn) [TCMDC-124935] | 27.05
C(=Cc1nc2ccccc2s1)c1ccc2c(c1)OCCO2 [TCMDC-124539] | 68.35
O=C(/C=C/c1ccc(Cl)c(Cl)c1)N1CCC(CNCc2cccc3cc[nH]c23)CC1 [TCMDC-134168] | -34.36
Cc1c(-c2cccc(C(C)(C)NCCCN3CCCCC3)c2)cnc(N)c1C [TCMDC-138284] | 76.27
Clc1ccc2nc(-c3cccnc3)[nH]c2c1 [TCMDC-142012] | 6.492
CC(CNC(=O)c1cc2c(Cl)cc(Cl)cc2[nH]1)CNc1cc(=O)c2ccccc2[nH]1 (centres unmarked) [TCMDC-140624] | -21.72

SMILES | % Inhibition [%]
CC1(C)N=C(N)N=C(N)N1OCCCOc1cccc(Cl)c1 [TCMDC-131762] | 16.24
CCN(CC)CCN1C(=O)c2oc3ccc(Cl)cc3c(=O)c2C1c1ccc(SC)cc1 (centres unmarked) [TCMDC-124623] | 3.621
COc1ccc2ccccc2c1CON1C(N)=NC(N)=NC1(C)C [TCMDC-131789] | 14.14
COCCNCc1cccc(-c2ccc3c(Nc4cc(O)c(Cl)cc4F)ccnc3c2)c1 [TCMDC-138429] | 38.53
COc1ccc2ncc(F)c(CCN3CCC(NCc4cc(OC)c5c(c4)OCCO5)CC3)c2n1 [TCMDC-135509] | 17.67
CCCCCn1c(Sc2ccc(C#N)c([N+](=O)[O-])c2)nnc1-c1ccc(Cl)cc1 [TCMDC-135598] | 19.94
Cc1c(C)c2c(c(C)c1O)CC[C@@](C)(C(=O)N1CCC(CN3CCC(c4c[nH]c5ccccc45)CC3)CC1)O2 [TCMDC-139899] | 79.54
CNC(=O)c1cnc(Nc2ccc(OCC(O)CN(C)C)cc2)nc1Nc1cccc(OC)c1 (centres unmarked) [TCMDC-141387] | 95.62
Cc1cc2c(NC(=O)NC3CCN(Cc4ccc(Cl)c(Cl)c4)CC3)cccc2cn1 [TCMDC-141771] | 11.02
COc1ccc(-c2cnc3ccc(NCc4ccc(S(N)(=O)=O)cc4)nn23)cc1 [TCMDC-136687] | 45.37
NCc1ccc(CNCc2ccc(-c3ccc(-c4nc5ccc(F)cc5[nH]4)cc3)cc2)cc1 [TCMDC-132810] | 33.23
CCCC(C)c1ccc(N2C(N)=NC(N)=NC2(C)C)cc1 (stereo not drawn) [TCMDC-137715] | 12.27
COc1ccc2nccc([C@@H](O)CN3CCC(NC(=O)c4ccc(-c5ccccc5)s4)CC3)c2c1 [TCMDC-141106] | 10.46
CN1CCN(CC(=O)Nc2ccc(-c3csc(-c4nc5ccccc5[nH]4)c3)cc2)CC1 [TCMDC-132392] | -27.46
COc1ccc(C2=C(Nc3ccc4oc5ccccc5c4c3)c3ccccc3C2=O)cc1 [TCMDC-125672] | 2.294
CC(=O)Nc1ccc(CN(C)C2CCN(c3cc(NC(=O)c4cccc(C)c4)ccn3)CC2)cc1 [TCMDC-134982] | -8.957
Cc1cc(N(C)C)nc(Nc2ccc(NS(=O)(=O)c3ccccc3)cc2)n1 [TCMDC-124952] | 7.952
COc1cccc(-c2cc(C(=O)Nc3ccc4nc(-c5ccccc5)[nH]c4c3)[nH]n2)c1 [TCMDC-134319] | 8.642
Cc1ccccc1CNCC(O)c1cccc(C(F)(F)F)c1 (centres unmarked) [TCMDC-140393] | 2.038
CC1CCN(c2nc(C(=O)Nc3cccc4c3CCCC4)c(C(C)C)s2)CC1 [TCMDC-134662] | 11.59
Cc1noc(-c2cccs2)c1C(=O)NCCc1cccc(Cl)c1 [TCMDC-124801] | 0.8455
NCC1CCCN1Cc1cccc(-c2ccc(-c3nc4ccc(C(F)(F)F)cc4[nH]3)cc2)c1 (centres unmarked) [TCMDC-132996] | 21.42

SMILES | % Inhibition [%]
CCOc1ccc(C(=O)N2CCOC(CCN3CCC(c4ccccc4)CC3)(c3ccc(Cl)c(Cl)c3)C2)cc1 (stereo not drawn) [TCMDC-135344] | -65.78
CNc1ccc(CNCc2cccc(-c3ccc(-c4nc5cccc(C)c5[nH]4)s3)c2)cc1.O=C(O)C(F)(F)F [TCMDC-132983] | 78.71
CC1(C)CCCN(C(=O)Cc2ccc3c(c2)CCCC3)C1CN1CC=CC1 (centres unmarked) [TCMDC-131637] | 3.216
CCN(CCCN1CCCCC1)c1cc(C)nc(Nc2ccc(C)c(C)c2)n1 [TCMDC-132440] | 22.96
Cc1sc2ncnc(Sc3nc4ccccc4[nH]3)c2c1C [TCMDC-123835] | 57.62
NCC1CCCN1Cc1cccc(-c2ccc(-c3nc4cc(C(F)(F)F)ccc4[nH]3)s2)c1.O=C(O)C(F)(F)F (centres unmarked) [TCMDC-132992] | 36.35
Nc1nc2c(c(=O)[nH]1)CN(S(=O)(=O)c1ccc(C(=O)N[C@@H](CCC(=O)O)C(=O)O)cc1)CC2 [TCMDC-137681] | -6.076
O=C(/C=C/c1ccc(CNCCN2CCOCC2)cc1)NCCc1ccccc1 [TCMDC-140901] | -18.05
S=C(NCCc1ccccc1)Nc1ccc2ncsc2c1 [TCMDC-139021] | -23.08
COCCn1c(SC(C)C(=O)Nc2cc(C(F)(F)F)ccc2Cl)nc2ccccc2c1=O (stereo not drawn) [TCMDC-125030] | 60.86
CC(C)c1ncc(-c2ccncc2)c(C2CCC(CNC(=O)c3cccnc3)CC2)n1 (centres unmarked) [TCMDC-124825] | 14.15
Cc1cccc2nc(-c3ccc(-c4cccc(CNCc5cnn(-c6ccccc6)n5)c4)s3)[nH]c12.O=C(O)C(F)(F)F [TCMDC-132972] | -22.07
O=C(NC1CCC(CN2CCC(c3c[nH]c4ccccc34)CC2)CC1)c1[nH]c(=O)[nH]c(=O)c1F (centres unmarked) [TCMDC-139889] | 14.48
O=C(Nc1ccc(OC2CCN(Cc3ccsc3)C2)c(Cl)c1)c1ccc(F)cc1 (centres unmarked) [TCMDC-133952] | 22.72
COc1ccc(NC(=O)C2CCN(CCCCCNC(=O)/C=C/c3ccc(Cl)c(Cl)c3)CC2)cc1 [TCMDC-136128] | 80.86
CN(C)C(=O)CC(=O)NCc1c(Cl)cccc1Cl [TCMDC-131769] | -6.865
COCC(C)n1c(C)cc(C(=O)CSc2nnc(Nc3ccccc3)s2)c1C (stereo not drawn) [TCMDC-123611] | 2.084
CCN1CCC(N(CCCCCCc2ccc(C(F)(F)F)cc2)C(=O)Cn2c(CCc3cccc(F)c3F)cc(=O)c3ccccc32)CC1 [TCMDC-141339] | 43.24
CC(C)(C)c1ccc(CNC(=O)c2ccc(-c3nc4ccc(C(C)(C)C)cc4[nH]3)cc2)cc1 [TCMDC-140455] | 76.42
COc1ccc2nccc([C@@H](O)CN3CCC(NC(=O)c4ccc(Cl)c([N+](=O)[O-])c4)CC3)c2c1 [TCMDC-141037] | -23.07
CCCCCN1CCCCC(NS(=O)(=O)c2ccc(C(=O)Nc3ccc(C(F)(F)F)cc3)cc2)C1 (stereo not drawn) [TCMDC-133681] | -39.58
